Compounds without any hit were thinned out: in the full panel of roughly 83,000, 20% have a hit.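 Cell lines were cultured in 96-well plates, exposed to a single compound concentration, and assessed for percent growth 48 hours later.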 Activity calls are given as the source filed them. How the source made its calls: active means growth percent below 10; inactive means the rest.
What was measured:
Experiment in all cases: NCI-60 one-dose screen, 48 h (100 = growth as untreated, 0 = no growth, -100 = all killed)
Settings in all cases: 10 µM unless noted
HCT-15 colon = system: HCT-15 colon
HT29 colon = system: HT29 colon
SNB-75 CNS = system: SNB-75 CNS
SNB-19 CNS = system: SNB-19 CNS
U251 CNS = system: U251 CNS
PC-3 prostate = system: PC-3 prostate
SK-MEL-5 melanoma = system: SK-MEL-5 melanoma
UACC-62 melanoma = system: UACC-62 melanoma
LOX IMVI melanoma = system: LOX IMVI melanoma
SK-MEL-28 melanoma = system: SK-MEL-28 melanoma

Measured: growth

COc1ccc(C2CC(c3cccc(Nc4ccnc5cc(Cl)ccc45)c3)=NN2c2ccc(Cl)cc2)cc1 (stereo not drawn)
inactive: HCT-15 colon 42.5% | HT29 colon 64.2% | SNB-75 CNS 79.7% | SNB-19 CNS 94.8% | U251 CNS 65% | PC-3 prostate 60.7% | SK-MEL-5 melanoma 53.4% | LOX IMVI melanoma 47.4% | SK-MEL-28 melanoma 65.8%
active: UACC-62 melanoma 9.78%

CC(C)c1[nH]ncc1-c1nc2ccc3[nH]ncc3c2c2c1CCCC2
inactive: HCT-15 colon 37.5% | HT29 colon 35% | SNB-19 CNS 40.4% | U251 CNS 37.7% | PC-3 prostate 44.2% | SK-MEL-5 melanoma 45.2% | UACC-62 melanoma 34.1% | LOX IMVI melanoma 23.6%
active: SNB-75 CNS -3.19%

COc1ccc2c(c1)N(CCO)C1=C(C(=O)OC1)C2c1cccc(Br)c1 (stereo not drawn)
active: HCT-15 colon 7.92% | HT29 colon -9.38% | SK-MEL-5 melanoma 2.15%
inactive: SNB-75 CNS 29.2% | SNB-19 CNS 35.4% | U251 CNS 14% | PC-3 prostate 26.2% | UACC-62 melanoma 25% | LOX IMVI melanoma 22.2% | SK-MEL-28 melanoma 58.6%

O=C(NCC(c1ccsc1)N1CCCCCC1)c1ccc(C(F)(F)F)cc1 (stereo not drawn)
inactive: HCT-15 colon 100% | HT29 colon 82% | SNB-75 CNS 87.6% | SNB-19 CNS 87.9% | U251 CNS 90.7% | PC-3 prostate 88.5% | SK-MEL-5 melanoma 94.9% | UACC-62 melanoma 99.1% | LOX IMVI melanoma 78.9% | SK-MEL-28 melanoma 110%

CNCc1ccccc1CN(CC(=O)Nc1ccc2c(c1)CC1(C2)C(=O)Nc2ncccc21)C(=O)C(C)(C)C (stereo not drawn)
inactive: HCT-15 colon 111% | HT29 colon 105% | SNB-75 CNS 83.2% | SNB-19 CNS 103% | U251 CNS 103% | PC-3 prostate 98% | SK-MEL-5 melanoma 103% | UACC-62 melanoma 99.8% | LOX IMVI melanoma 97.4%

COc1c(-c2cc(-c3ccc(C)o3)[nH]c(=O)n2)c(O)cc2occc12
inactive: HCT-15 colon 32.6% | HT29 colon 96% | SNB-75 CNS 50% | SNB-19 CNS 65.9% | U251 CNS 63.5% | PC-3 prostate 69.4% | SK-MEL-5 melanoma 76.8% | UACC-62 melanoma 48.1% | LOX IMVI melanoma 58.2%

COc1cc2c(cc1C)NC(=O)/C2=C\c1c[nH]c2ccccc12
inactive: HCT-15 colon 58.4% | HT29 colon 35.4% | SNB-75 CNS 37.9% | SNB-19 CNS 84.7% | U251 CNS 61.5% | PC-3 prostate 53.3% | SK-MEL-5 melanoma 73.8% | UACC-62 melanoma 77.9% | LOX IMVI melanoma 44.9%

COc1ccc(-c2cnc3ccnn3c2-c2cc(OC)c(OC)c(OC)c2)cc1
inactive: HCT-15 colon 27.8% | SNB-19 CNS 56.4% | U251 CNS 37.7% | PC-3 prostate 29.9% | SK-MEL-5 melanoma 13.6% | UACC-62 melanoma 42.3% | LOX IMVI melanoma 42.5% | SK-MEL-28 melanoma 71.1%
active: HT29 colon 8.99% | SNB-75 CNS 5.62%

COc1ccc2nc(NC(=O)/C(=C/c3cc(OC)c(OC)c(OC)c3)c3ccc(OC)c(OC)c3)sc2c1
inactive: HCT-15 colon 100% | HT29 colon 88.4% | SNB-75 CNS 94.3% | SNB-19 CNS 102% | U251 CNS 94.6% | PC-3 prostate 86.8% | SK-MEL-5 melanoma 93% | UACC-62 melanoma 90.5% | LOX IMVI melanoma 90.4% | SK-MEL-28 melanoma 105%

COc1c(B(O)O)cccc1-c1nc2ccc3[nH]ncc3c2c2c1CCCC2
active: SNB-75 CNS -2.29% | LOX IMVI melanoma -15.4%
inactive: HCT-15 colon 25.4% | HT29 colon 37.9% | SNB-19 CNS 12.5% | U251 CNS 13.2% | PC-3 prostate 18.4% | SK-MEL-5 melanoma 42.3% | UACC-62 melanoma 26.6%

Oc1ccc(Cl)cc1-c1cc(-c2ccccc2Cl)[nH]n1
inactive: HCT-15 colon 29.2% | HT29 colon 92.2% | SNB-75 CNS 44.2% | SNB-19 CNS 88% | U251 CNS 67% | PC-3 prostate 44.1% | SK-MEL-5 melanoma 68.7% | UACC-62 melanoma 59.5% | LOX IMVI melanoma 51.7% | SK-MEL-28 melanoma 89.7%

CC(C)[C@H](CN)NC[C@H](C)NS(=O)(=O)c1ccc(C(C)(C)C)cc1
inactive: HCT-15 colon 99.3% | HT29 colon 65.5% | SNB-75 CNS 84.2% | SNB-19 CNS 111% | U251 CNS 87.1% | PC-3 prostate 83.5% | SK-MEL-5 melanoma 86.8% | UACC-62 melanoma 111% | LOX IMVI melanoma 99.9%

COc1ccc(/C=c2\c(=O)n(-c3ccccc3)c3nn4c(n23)=NNC42CCCCC2)cc1
inactive: HCT-15 colon 102% | HT29 colon 106% | SNB-75 CNS 87.7% | SNB-19 CNS 93.9% | U251 CNS 103% | PC-3 prostate 90.1% | SK-MEL-5 melanoma 100% | UACC-62 melanoma 93.2% | LOX IMVI melanoma 95.1% | SK-MEL-28 melanoma 111%

C[C@]12CCc3nc(Nc4ccc(O)cc4)sc3C1=CC[C@@H]1[C@@H]2CC[C@]2(C)/C(=N/NC(N)=S)CC[C@@H]12
active: HCT-15 colon -48% | HT29 colon -47.6% | SNB-75 CNS -2.86% | SNB-19 CNS -13.1% | U251 CNS -70.3% | PC-3 prostate -33.7% | SK-MEL-5 melanoma -61.2% | UACC-62 melanoma -74.8% | LOX IMVI melanoma -52.5%
